Hit rate of the full screen: of about 310,000 compounds, about 14,000 (4.5%) showed an effect of 50% or more. Effects have a minus sign here. This is one part of a sample in which strong results are shown more often than they occur.
The molecules below were run against human ether-à-go-go-related gene (hERG) potassium channel (human, UniProt Q12809) (assay: primary screen, population patch clamp on CHO cells stably expressing hERG; higher = less effect of the substance).
human ether-à-go-go-related gene (hERG) potassium channel, sequence (Q12809 whole entry, looked up): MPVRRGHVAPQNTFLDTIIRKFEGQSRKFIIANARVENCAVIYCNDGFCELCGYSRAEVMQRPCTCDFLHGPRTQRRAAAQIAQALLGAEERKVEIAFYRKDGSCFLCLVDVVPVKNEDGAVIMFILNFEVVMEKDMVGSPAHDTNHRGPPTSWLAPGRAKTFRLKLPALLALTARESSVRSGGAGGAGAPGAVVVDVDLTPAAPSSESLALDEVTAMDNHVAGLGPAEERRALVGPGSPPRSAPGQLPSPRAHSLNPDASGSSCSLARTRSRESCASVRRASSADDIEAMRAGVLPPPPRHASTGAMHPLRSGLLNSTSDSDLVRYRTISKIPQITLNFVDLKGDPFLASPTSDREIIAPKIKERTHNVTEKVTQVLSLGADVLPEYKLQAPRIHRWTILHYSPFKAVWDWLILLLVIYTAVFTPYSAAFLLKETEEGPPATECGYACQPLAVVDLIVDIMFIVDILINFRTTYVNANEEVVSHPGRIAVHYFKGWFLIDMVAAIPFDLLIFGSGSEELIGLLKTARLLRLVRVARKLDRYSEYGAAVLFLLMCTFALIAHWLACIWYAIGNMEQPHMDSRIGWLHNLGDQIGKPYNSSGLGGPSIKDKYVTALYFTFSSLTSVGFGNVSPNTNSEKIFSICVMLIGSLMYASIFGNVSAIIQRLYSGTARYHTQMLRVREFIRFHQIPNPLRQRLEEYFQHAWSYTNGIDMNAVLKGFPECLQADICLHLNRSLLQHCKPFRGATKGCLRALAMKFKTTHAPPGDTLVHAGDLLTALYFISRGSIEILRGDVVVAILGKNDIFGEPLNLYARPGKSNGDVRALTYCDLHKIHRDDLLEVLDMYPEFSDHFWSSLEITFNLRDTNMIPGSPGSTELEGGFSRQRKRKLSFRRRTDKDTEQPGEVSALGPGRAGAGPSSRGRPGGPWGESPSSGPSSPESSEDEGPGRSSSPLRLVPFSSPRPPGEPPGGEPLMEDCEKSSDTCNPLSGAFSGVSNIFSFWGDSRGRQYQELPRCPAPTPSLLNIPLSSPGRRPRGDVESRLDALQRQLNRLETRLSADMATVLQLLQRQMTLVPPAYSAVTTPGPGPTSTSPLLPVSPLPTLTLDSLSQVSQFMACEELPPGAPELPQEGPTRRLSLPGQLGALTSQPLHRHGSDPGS
CCN1C(=NCCCCO)N[C@@H](c2cccc(C(F)(F)F)c2)C(C(=O)OC)=C1C was tested, and the “hERG current change (%, negative = inhibition) at 10uM” value was 5.89%.
In the case of Cc1cc(C)cc(NC(=S)N2CCN(S(=O)(=O)c3ccccc3)CC2)c1, the “hERG current change (%, negative = inhibition) at 10uM” value is reported as 0.86%.
With COc1ccc(N2CCN(C(=O)Cn3cnc4c3c(=O)n(C)c(=O)n4C)CC2)cc1 the “hERG current change (%, negative = inhibition) at 10uM” value was 5.48%.
In the case of CC(=O)c1ccc(Oc2ncnc(N)c2[N+](=O)[O-])cc1, the “hERG current change (%, negative = inhibition) at 10uM” value is reported as 12.4%.
For O=C(c1ccccc1OCc1ccc(Cl)cc1)N1CCN(c2ccccn2)CC1, the “hERG current change (%, negative = inhibition) at 10uM” value was -42.4%.
In the case of CC(C)OCCCNc1ncnc2c1nc1n2CCCC1, the “hERG current change (%, negative = inhibition) at 10uM” value is reported as -72.6%.
For CCn1c2ccc(F)cc2c2nnc(NN)nc21, the “hERG current change (%, negative = inhibition) at 10uM” value was -9.93%.
With COC(=O)c1ccc(OC(=O)C2CSC3(C)CCC(=O)N23)cc1 (stereo not drawn) the “hERG current change (%, negative = inhibition) at 10uM” value was -1.4%.
Cc1cc(C(=O)Nc2ccc(C(=O)O)cc2)c(C)o1 was tested, and the “hERG current change (%, negative = inhibition) at 10uM” value was 23.9%.
For COC(=O)c1ccc(NC(=O)COC(=O)C2CCC2)cc1, the “hERG current change (%, negative = inhibition) at 10uM” value was 4.03%.
COC(=O)C1CCN(C(=O)Cc2ccc(OC)c(OC)c2)CC1 was tested, and the “hERG current change (%, negative = inhibition) at 10uM” value was 0.292%.
C=CCOC(=O)C1=C[C@@H](c2ccc(Br)cc2)C[C@@H](OCc2ccc(CO)cc2)O1 was tested, and the “hERG current change (%, negative = inhibition) at 10uM” value was -14.7%.
CCN(CC)CCCn1c2c(c(SCC(=O)Nc3cc(OC)cc(OC)c3)nc1=O)CCC2 was tested, and the “hERG current change (%, negative = inhibition) at 10uM” value was -64.4%.
With COc1cc(Br)c(CN2CCCN(C)CC2)cc1OC the “hERG current change (%, negative = inhibition) at 10uM” value was -0.597%.
For COc1cccc(Nc2cc(C)c3ccccc3n2)c1, the “hERG current change (%, negative = inhibition) at 10uM” value was 6.21%.
For C=CCNC(=O)C(C)Sc1ccc(Cl)cc1 (stereo not drawn), the “hERG current change (%, negative = inhibition) at 10uM” value was 0.00948%.
In the case of Cc1ccc(NC(=O)CNC2CCCCC2)cc1Cl, the “hERG current change (%, negative = inhibition) at 10uM” value is reported as 6.64%.
In the case of COc1ccc(Cn2c(=N)c(C(=O)NCC3CCCO3)cc3c(=O)n4ccccc4nc32)cc1 (stereo not drawn), the “hERG current change (%, negative = inhibition) at 10uM” value is reported as -82.2%.
CN1CCN(C(=O)/C(=C\c2cccs2)NC(=O)c2ccco2)CC1 was tested, and the “hERG current change (%, negative = inhibition) at 10uM” value was -67.4%.
With CCOC(=O)c1[nH]c2ccc(F)cc2c1N=C(C)N(CC)CC the “hERG current change (%, negative = inhibition) at 10uM” value was -55.4%.
For COc1ccc(C(=O)N2CCN(c3cnn(-c4ccccc4)c(=O)c3Cl)CC2)cc1, the “hERG current change (%, negative = inhibition) at 10uM” value was -71.3%.
CC#CC(=O)N1CCC(CCc2ccccc2)(C(=O)OCC)CC1 was tested, and the “hERG current change (%, negative = inhibition) at 10uM” value was -61.4%.
With CN(C)c1ccc(C(CNC(=O)Cc2cccc3ccccc23)N(C)C)cc1 (stereo not drawn) the “hERG current change (%, negative = inhibition) at 10uM” value was -32.8%.
CCN(CC)S(=O)(=O)c1ccc(-c2nnc(SCC(=O)Nc3nnc(C)s3)n2CC)cc1 was tested, and the “hERG current change (%, negative = inhibition) at 10uM” value was 12.2%.
Cl.c1ccc(CN2CCN(c3nc(NCc4ccco4)c4ccccc4n3)CC2)cc1 was tested, and the “hERG current change (%, negative = inhibition) at 10uM” value was -68.3%.
COc1ccc(C(=O)N2CCC(C(=O)Nc3ccc(C)cc3)CC2)cc1 was tested, and the “hERG current change (%, negative = inhibition) at 10uM” value was -75.9%.
With COc1ccc(-n2nc(C(=O)NCC(=O)NCCCN3CC(C)CC(C)C3)c3ccccc3c2=O)cc1Cl (stereo not drawn) the “hERG current change (%, negative = inhibition) at 10uM” value was -62.3%.
Cc1ccc(NC(=O)COC(=O)c2ccc(F)cc2Cl)c(Br)c1 was tested, and the “hERG current change (%, negative = inhibition) at 10uM” value was 14.1%.
With Nc1nc(N2CCN(Cc3ccccc3)CC2)n[nH]1 the “hERG current change (%, negative = inhibition) at 10uM” value was 24.7%.
O=C(c1cccc(S(=O)(=O)N2CCCC2)c1)N(Cc1ccco1)C1CCS(=O)(=O)C1 (stereo not drawn) was tested, and the “hERG current change (%, negative = inhibition) at 10uM” value was -21.8%.
Cc1ccnc(NC(=O)CCC(=O)N(CC(=O)NC(C)(C)C)C2CCCC2)c1 was tested, and the “hERG current change (%, negative = inhibition) at 10uM” value was 1%.
With COC(=O)c1ccc(N2CCN(S(=O)(=O)c3ccc(C)cc3)CC2)c([N+](=O)[O-])c1 the “hERG current change (%, negative = inhibition) at 10uM” value was 4.78%.
For CC1CCCC(C)N1CCCNC(=O)Cn1c(=O)c2cccn2c2cccnc21 (stereo not drawn), the “hERG current change (%, negative = inhibition) at 10uM” value was 2.77%.
In the case of O=C(/C=C/c1ccccc1)N(Cc1cccs1)C1CCS(=O)(=O)C1 (stereo not drawn), the “hERG current change (%, negative = inhibition) at 10uM” value is reported as -30.3%.
COc1cccc(CNCCc2ccccc2)c1OC.Cl was tested, and the “hERG current change (%, negative = inhibition) at 10uM” value was 5.21%.
In the case of CCOC(=O)N1CCN(C(=O)CN(C)S(=O)(=O)c2ccc(Cl)cc2)CC1, the “hERG current change (%, negative = inhibition) at 10uM” value is reported as 8.13%.
O=C(Nc1ccc(N2CCN(Cc3ccccc3)CC2)cc1)c1cccnc1 was tested, and the “hERG current change (%, negative = inhibition) at 10uM” value was -14.4%.
For CN(C)C(=O)c1ccc2c3c(cccc13)CC2, the “hERG current change (%, negative = inhibition) at 10uM” value was 24.6%.
With CC1CCN(c2ccc3nnc(CCC(=O)N4CCN(c5ccc(F)cc5)CC4)n3n2)CC1 the “hERG current change (%, negative = inhibition) at 10uM” value was -66.2%.
In the case of CCCCn1c(SCC(=O)NC(C)(C)C)nnc1-c1ccco1, the “hERG current change (%, negative = inhibition) at 10uM” value is reported as -1.57%.
In the case of O=C(NC1CC(=O)N(c2ccccc2)C1)N1CCN(C(=O)c2ccco2)CC1 (stereo not drawn), the “hERG current change (%, negative = inhibition) at 10uM” value is reported as -5.77%.
For CCOc1cccc(OCCn2cnc3ccccc3c2=O)c1, the “hERG current change (%, negative = inhibition) at 10uM” value was 5.84%.
For CCn1c(SCC(=O)c2c[nH]c3ccccc23)nc2cc(S(=O)(=O)N3CCOCC3)ccc21, the “hERG current change (%, negative = inhibition) at 10uM” value was 9.49%.
For CC(=O)Nc1ccc(CN2CCC(Oc3ccc(C(=O)N4CCCC4)cc3)CC2)cc1, the “hERG current change (%, negative = inhibition) at 10uM” value was -21.3%.
Cc1cc(C)cc(NC(=S)N2CCN(c3ccccn3)CC2)c1 was tested, and the “hERG current change (%, negative = inhibition) at 10uM” value was -1.07%.
CC(C)n1cnc2cc(NCc3ccccc3O)ccc21 was tested, and the “hERG current change (%, negative = inhibition) at 10uM” value was 3.94%.
In the case of COC(=O)c1ccc(NC(=O)CSc2nnc(C)n2-c2ccccc2)cc1, the “hERG current change (%, negative = inhibition) at 10uM” value is reported as -2.35%.
CCOC(=O)/C(C#N)=C/Nc1ccccc1OC was tested, and the “hERG current change (%, negative = inhibition) at 10uM” value was 0.538%.
With CCCC12CN3CC(C)(CN(C1)C3c1cccs1)C2=O (stereo not drawn) the “hERG current change (%, negative = inhibition) at 10uM” value was -7.68%.
O=c1c2ccccc2ncn1CCOCCOc1ccc([N+](=O)[O-])cc1 was tested, and the “hERG current change (%, negative = inhibition) at 10uM” value was -64.3%.
With CCc1ccc(OCC(=O)Nc2cc(S(=O)(=O)CC)ccc2O)cc1 the “hERG current change (%, negative = inhibition) at 10uM” value was -0.287%.
For Cc1cc(NCc2ccccn2)nc2ccccc12, the “hERG current change (%, negative = inhibition) at 10uM” value was -15.4%.
Cc1ccccc1S(=O)(=O)Oc1ccccc1C(=O)Oc1ccccc1 was tested, and the “hERG current change (%, negative = inhibition) at 10uM” value was -1.26%.
For c1ccc(CNc2ncnc3sc4c(c23)CCCC4)nc1, the “hERG current change (%, negative = inhibition) at 10uM” value was -27.4%.
CNC(=S)Nc1cc(Cl)ccc1Oc1ccccc1 was tested, and the “hERG current change (%, negative = inhibition) at 10uM” value was -6.86%.
COc1cccc(CCNCc2ccc(SC)cc2)c1.O=C(O)C(=O)O was tested, and the “hERG current change (%, negative = inhibition) at 10uM” value was -67.7%.
For Cc1ccc(C)c2[nH]c(=O)c(CN(CC3CCCO3)C(=S)NCc3ccco3)cc12 (stereo not drawn), the “hERG current change (%, negative = inhibition) at 10uM” value was -24.3%.
In the case of CCOc1ccc(CCNC(=O)C2CCCN(S(=O)(=O)N3CCOCC3)C2)cc1OCC (stereo not drawn), the “hERG current change (%, negative = inhibition) at 10uM” value is reported as 0.332%.
For COC(=O)c1nn(-c2ccc(OC)cc2)c(=O)cc1NN, the “hERG current change (%, negative = inhibition) at 10uM” value was 26.7%.
CCOC(=O)N1CCN(CC(=O)Nc2ccc(Oc3ccccc3)cc2)CC1 was tested, and the “hERG current change (%, negative = inhibition) at 10uM” value was -50.1%.

Source: article PMC4336329 (PLoS ONE, 2015)
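Also: peak tail current of the secondary pulse compared with the same well before compound.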
